For some assays here: Results with a measured potency or affinity are listed apart. Calls of active or inactive are those of the source. Unless noted, no rule for the calls is given here.
Columns and labels:
[1] = antimalarial activity against Dd2 strain (AID 2302;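 active = growth inhibition above 50% at the single 2 µM test dose, taken to imply half-maximal potency below 2 µM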;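 also: 0% = DMSO untreated growth and 100% = chloroquine plus artemisinin killed control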); conditions: P. falciparum Dd2 in RBCs, LDH growth readout, 72 h; at 2 µM; active compounds read high
[2] = HepG2 cytotoxicity, primary screen, cytotoxicity control for P. falciparum antimalarial project, cell-based, ATP luminescence (AID 2303;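 active = inhibition above 50%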;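 also: 0% = DMSO wells and 100% = digitonin-killed cells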); conditions: HepG2 viability, 24-48 h, at 10 µM, active compounds read high
[3] = molecular target: L-lactate dehydrogenase (Plasmodium falciparum (isolate CDC / Honduras)) (UniProt Q27743); assay: PfLDH activity inhibition – cell lysate, 3D7 strain, counter-screen for P. falciparum growth inhibition project (AID 2304);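 also: 0% = vehicle and 100% = reference inhibitor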; conditions: P. falciparum 3D7 crude extract, LDH APAD/NBT absorbance; at 2 µM; active compounds read high
Sequence of L-lactate dehydrogenase (Plasmodium falciparum (isolate CDC / Honduras)) (Q27743 whole entry, looked up): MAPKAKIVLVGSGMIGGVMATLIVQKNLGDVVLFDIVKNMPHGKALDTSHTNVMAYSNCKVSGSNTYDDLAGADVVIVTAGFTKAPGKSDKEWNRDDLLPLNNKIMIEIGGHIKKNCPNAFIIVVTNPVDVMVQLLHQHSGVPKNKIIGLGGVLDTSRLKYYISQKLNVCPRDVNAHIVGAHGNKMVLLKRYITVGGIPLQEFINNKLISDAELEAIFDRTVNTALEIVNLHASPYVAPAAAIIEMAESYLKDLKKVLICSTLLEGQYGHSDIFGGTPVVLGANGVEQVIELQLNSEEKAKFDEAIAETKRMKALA

[4] = inhibition of 3D7 malaria parasite growth – strain 3D7 (AID 2306);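 also: 0% = DMSO wells and 100% = chloroquine plus artemisinin control wells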; conditions: P. falciparum 3D7 erythrocytic growth, LDH absorbance, 72 h; at 2 µM; active compounds read high
[5] = molecular target: Calcium-dependent protein kinase 1 (Plasmodium falciparum (isolate 3D7)) (UniProt P62344); assay: PfCDPK1 kinase inhibitors, biochemical, TCAMS library (AID 1159585; cut-off not given, nearly all actives have IC50 up to about 0.98 µM;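 also: inhibitors leave more ATP so luminescence rises with inhibition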); conditions: recombinant PfCDPK1, Kinase-Glo ATP depletion luminescence
Sequence of Calcium-dependent protein kinase 1 (Plasmodium falciparum (isolate 3D7)) (P62344 whole entry, looked up): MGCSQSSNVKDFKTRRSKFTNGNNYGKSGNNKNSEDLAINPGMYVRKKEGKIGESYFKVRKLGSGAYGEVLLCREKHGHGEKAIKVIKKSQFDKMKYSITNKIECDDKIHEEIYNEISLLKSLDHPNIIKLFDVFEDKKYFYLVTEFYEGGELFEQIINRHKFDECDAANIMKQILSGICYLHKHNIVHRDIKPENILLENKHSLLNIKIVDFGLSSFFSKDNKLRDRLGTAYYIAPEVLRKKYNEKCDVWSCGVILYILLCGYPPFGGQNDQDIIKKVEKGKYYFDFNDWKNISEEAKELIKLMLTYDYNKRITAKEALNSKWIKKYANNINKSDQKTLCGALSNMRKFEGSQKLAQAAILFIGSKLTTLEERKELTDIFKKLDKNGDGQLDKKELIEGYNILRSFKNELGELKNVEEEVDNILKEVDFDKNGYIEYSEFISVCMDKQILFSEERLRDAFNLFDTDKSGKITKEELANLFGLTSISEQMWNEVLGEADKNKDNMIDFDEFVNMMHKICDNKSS

[6] = molecular target: Plasmodium falciparum protein kinase 6 (PK6, PF3D7_1337100) (UniProt Q8IDW1); assay: PfPK6 kinase inhibitors, biochemical, TCAMS library (AID 1159586); conditions: recombinant PfPK6, Kinase-Glo ATP depletion luminescence
Sequence of Plasmodium falciparum protein kinase 6 (PK6, PF3D7_1337100) (Q8IDW1 1-305): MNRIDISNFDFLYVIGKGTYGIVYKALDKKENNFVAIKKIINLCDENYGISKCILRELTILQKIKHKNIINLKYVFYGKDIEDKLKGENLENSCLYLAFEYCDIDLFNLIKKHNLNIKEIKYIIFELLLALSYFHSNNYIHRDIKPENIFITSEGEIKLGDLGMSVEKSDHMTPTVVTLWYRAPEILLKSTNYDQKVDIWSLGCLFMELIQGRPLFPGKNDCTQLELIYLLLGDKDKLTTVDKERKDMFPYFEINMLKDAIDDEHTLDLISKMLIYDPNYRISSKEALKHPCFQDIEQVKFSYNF

[7] = molecular target: Protein kinase 7 (PK7), Plasmodium falciparum 3D7 (PF3D7_0213400) (UniProt Q7YTF7); assay: inhibition of Plasmodium PK7 catalytic activity – biochemical, TCAMS antimalarial set, Kinase-Glo luminescence (AID 1159587); conditions: recombinant PfPK7, Kinase-Glo ATP depletion luminescence
Sequence of Protein kinase 7 (PK7), Plasmodium falciparum 3D7 (PF3D7_0213400) (Q7YTF7 1-343): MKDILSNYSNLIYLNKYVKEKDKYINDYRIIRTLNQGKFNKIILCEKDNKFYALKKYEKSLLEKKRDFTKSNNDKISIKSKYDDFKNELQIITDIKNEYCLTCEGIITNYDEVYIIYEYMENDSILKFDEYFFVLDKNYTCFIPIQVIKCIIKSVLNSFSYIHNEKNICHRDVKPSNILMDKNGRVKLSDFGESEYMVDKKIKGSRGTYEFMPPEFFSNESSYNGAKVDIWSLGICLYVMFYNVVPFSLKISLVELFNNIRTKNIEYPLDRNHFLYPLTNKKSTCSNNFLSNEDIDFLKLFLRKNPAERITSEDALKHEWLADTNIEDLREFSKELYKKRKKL

[8] = molecular target: Calcium-dependent protein kinase 4 (Plasmodium falciparum (isolate 3D7)) (UniProt Q8IBS5); assay: PfCDPK4 kinase inhibitors, biochemical, TCAMS library (AID 1159588; cut-off not given, nearly all actives have IC50 up to about 0.91 µM); conditions: recombinant PfCDPK4, Kinase-Glo ATP depletion luminescence
Sequence of Calcium-dependent protein kinase 4 (Plasmodium falciparum (isolate 3D7)) (Q8IBS5 whole entry, looked up): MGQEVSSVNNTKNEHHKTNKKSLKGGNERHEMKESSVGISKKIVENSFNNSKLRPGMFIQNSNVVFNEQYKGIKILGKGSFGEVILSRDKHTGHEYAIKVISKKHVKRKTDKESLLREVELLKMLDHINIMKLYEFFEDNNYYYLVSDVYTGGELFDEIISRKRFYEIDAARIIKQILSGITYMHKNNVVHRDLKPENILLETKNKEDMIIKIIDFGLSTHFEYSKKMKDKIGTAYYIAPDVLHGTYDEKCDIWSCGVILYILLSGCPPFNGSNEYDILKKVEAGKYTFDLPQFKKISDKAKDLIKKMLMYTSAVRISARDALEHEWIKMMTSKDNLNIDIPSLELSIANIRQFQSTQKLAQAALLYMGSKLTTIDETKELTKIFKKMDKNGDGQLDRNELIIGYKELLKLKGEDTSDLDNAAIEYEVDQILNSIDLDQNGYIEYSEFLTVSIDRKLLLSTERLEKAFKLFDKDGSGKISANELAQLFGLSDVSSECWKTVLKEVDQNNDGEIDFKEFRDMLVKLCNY

O=C(NCCCN1CCCC1=O)NCc1ccccc1
inactive: growth inhibition [1] 4% | inhibition [2] 8% | inhibition [3] 3% | outcome [5] | outcome [6] | outcome [7] | outcome [8]
active: growth inhibition [4] 99%

c1cc(-c2ccc(CNCc3ccc(-c4csnn4)cc3)cc2)cc(-c2nc3ccccc3[nH]2)c1
inactive: inhibition [3] -7% | outcome [5] | outcome [6] | outcome [7] | outcome [8]
active: growth inhibition [1] 96% | inhibition [2] 60% | growth inhibition [4] 100%

CCCc1cc(=O)oc2cc(OC)c(C(=O)CC(C)C)c(OC)c12
active: growth inhibition [1] 67% | growth inhibition [4] 81%
inactive: inhibition [2] 3% | inhibition [3] 2% | outcome [5] | outcome [6] | outcome [7] | outcome [8]

Cc1ccccc1C1CCN(C2CCC(NC(=O)/C=C/c3ccc(OC(F)(F)F)cc3)CC2)CC1 (stereo unspecified)
active: growth inhibition [1] 67% | inhibition [2] 96% | growth inhibition [4] 100%
inactive: inhibition [3] -5% | outcome [5] | outcome [6] | outcome [7] | outcome [8]

NOCCCCOc1ccccc1
inactive: growth inhibition [1] 2% | inhibition [2] 12% | inhibition [3] -4% | outcome [5] | outcome [6] | outcome [7] | outcome [8]
active: growth inhibition [4] 99%

Cn1ccnc1CNC(=O)c1ccc(-c2cccc(-c3nc4ccc(C(F)(F)F)cc4[nH]3)c2)cc1
active: growth inhibition [1] 80% | growth inhibition [4] 101%
inactive: inhibition [2] 20% | inhibition [3] 3% | outcome [5] | outcome [6] | outcome [7] | outcome [8]

COc1ccc(OC)c(NC(=O)CSc2nc(-c3ccccc3Cl)ns2)c1
inactive: growth inhibition [1] 32% | inhibition [2] -8% | inhibition [3] -1% | outcome [5] | outcome [6] | outcome [7] | outcome [8]
active: growth inhibition [4] 95%

O=[N+]([O-])c1cc(C=NNc2nc3nonc3nc2Nc2ccc(F)cc2)c(Cl)cc1Cl
inactive: growth inhibition [1] 13% | inhibition [2] 5% | inhibition [3] -4% | outcome [5] | outcome [6] | outcome [7] | outcome [8]
active: growth inhibition [4] 98%

COc1ccc(-c2cccc(NC(=O)c3ccc(Cl)cc3)c2)cc1CN1CCCN(C)CC1
active: growth inhibition [1] 95% | growth inhibition [4] 101%
inactive: inhibition [2] 29% | inhibition [3] -8% | outcome [5] | outcome [6] | outcome [7] | outcome [8]

COc1cccc(-c2cccc(NC(=O)C3CCN(Cc4ccc(O)cc4)CC3)c2)c1
active: growth inhibition [1] 97% | growth inhibition [4] 97%
inactive: inhibition [2] 9% | inhibition [3] 0% | outcome [5] | outcome [6] | outcome [7] | outcome [8]

Cc1cc(N[C@@H](CC(C)C)C(=O)NCCCOC(C)C)nc(NCCc2ccc(F)cc2)n1
active: growth inhibition [4] 87%
inactive: growth inhibition [1] 19% | inhibition [2] 5% | inhibition [3] -2% | outcome [5] | outcome [6] | outcome [7] | outcome [8]

COC(=O)c1cc(C(=O)CN(Cc2ccccc2)C(C)C)ccc1O
inactive: growth inhibition [1] -1% | inhibition [2] 7% | inhibition [3] -2% | outcome [5] | outcome [6] | outcome [7] | outcome [8]
active: growth inhibition [4] 97%

O=C(/C=C/c1ccc(Cl)c(Cl)c1)NCCCCCN1CCCN(C(=S)Nc2ccc(Cl)c(Cl)c2)CC1
inactive: growth inhibition [1] -3% | inhibition [2] 16% | inhibition [3] -3% | outcome [5] | outcome [6] | outcome [7] | outcome [8]
active: growth inhibition [4] 96%

Cc1ccc(CNC(=O)[C@H](CCCN)Nc2cc(C)nc(Nc3ccccc3)n2)cc1
active: growth inhibition [4] 90%
inactive: growth inhibition [1] -4% | inhibition [2] -2% | inhibition [3] 2% | outcome [5] | outcome [6] | outcome [7] | outcome [8]

O=C(Nc1ccc(Cl)cc1)c1cc(Cl)ccc1NC(=O)C1CCc2ccccc2O1 (stereo unspecified)
active: growth inhibition [1] 63% | growth inhibition [4] 98%
inactive: inhibition [2] 1% | inhibition [3] -1% | outcome [5] | outcome [6] | outcome [7] | outcome [8]

CCN(CC)CCNc1ccnc2[nH]c3ccc([N+](=O)[O-])cc3c12
inactive: inhibition [2] 6% | inhibition [3] -4% | outcome [5] | outcome [6] | outcome [7] | outcome [8]
active: growth inhibition [1] 76% | growth inhibition [4] 100%

Cc1cc(NC(=O)NCCN2CCC(NC(=O)c3cccc(Br)c3)C2)c2ccccc2n1 (stereo unspecified)
inactive: inhibition [2] -2% | inhibition [3] -1% | outcome [5] | outcome [6] | outcome [7] | outcome [8]
active: growth inhibition [1] 60% | growth inhibition [4] 100%

CCCCCNc1nc(Nc2ccccc2C)nc2ccccc12
inactive: growth inhibition [1] 30% | inhibition [2] 5% | inhibition [3] -7% | outcome [5] | outcome [6] | outcome [7] | outcome [8]
active: growth inhibition [4] 100%

O=C(O)c1ccc2nc(-c3ccccn3)c(-c3ccccn3)nc2c1
inactive: growth inhibition [1] 18% | inhibition [2] 3% | inhibition [3] 4% | outcome [5] | outcome [6] | outcome [7] | outcome [8]
active: growth inhibition [4] 97%

COc1ccc(NC(=O)c2ccc(Br)c(C)c2)cc1N1CCN(CCCCc2ccccc2)CC1
active: growth inhibition [4] 88%
inactive: growth inhibition [1] 17% | inhibition [2] 29% | inhibition [3] -1% | outcome [5] | outcome [6] | outcome [7] | outcome [8]

CCc1cn(C)c2c(N3CCCC3=O)cc(C(=O)N[C@@H](Cc3ccccc3)[C@H](O)CNCc3cccc(OC)c3)cc12
active: growth inhibition [1] 97% | growth inhibition [4] 96%
inactive: inhibition [2] 7% | inhibition [3] 0% | outcome [5] | outcome [6] | outcome [7] | outcome [8]

Cc1ccc2c(NN=Cc3ccc(N(C)C)cc3)cc(C)nc2c1
active: growth inhibition [4] 99%
inactive: growth inhibition [1] 46% | inhibition [2] -9% | inhibition [3] 8% | outcome [5] | outcome [6] | outcome [7] | outcome [8]

Nc1nccc2ccc(-c3cccc(OCc4ccccc4)c3)cc12
active: growth inhibition [1] 81% | growth inhibition [4] 101%
inactive: inhibition [2] 47% | inhibition [3] 5% | outcome [5] | outcome [6] | outcome [7] | outcome [8]

CC1CC(C)CN(S(=O)(=O)c2cc(C(=O)Nc3cccc([N+](=O)[O-])c3)ccc2Br)C1 (stereo unspecified)
active: growth inhibition [1] 68% | growth inhibition [4] 101%
inactive: inhibition [2] 1% | inhibition [3] -5% | outcome [5] | outcome [6] | outcome [7] | outcome [8]

Cc1cc(-c2ccc(NC(=O)N3CCc4cc(Br)c(N5CCN(C)CC5)cc43)cc2)ccc1C#N
inactive: inhibition [3] 0% | outcome [5] | outcome [6] | outcome [7] | outcome [8]
active: growth inhibition [1] 56% | inhibition [2] 100% | growth inhibition [4] 99%

c1cc(CNC2CCCC2)cc(-c2ccc(CNc3ccc4ncccc4c3)cc2)c1
active: growth inhibition [4] 98%
inactive: growth inhibition [1] 24% | inhibition [2] 32% | inhibition [3] -9% | outcome [5] | outcome [6] | outcome [7] | outcome [8]

O=C(Nc1ccc(Cl)c(Cl)c1)N1CCC(CNCc2cccc([N+](=O)[O-])c2)CC1
inactive: growth inhibition [1] 6% | inhibition [2] 13% | inhibition [3] 2% | outcome [5] | outcome [6] | outcome [7] | outcome [8]
active: growth inhibition [4] 98%

Cc1cccc2[nH]c(-c3cccc(-c4ccc(NC(=O)NC(C)C)cc4)c3)nc12
inactive: growth inhibition [1] 44% | inhibition [2] 30% | inhibition [3] -2% | outcome [5] | outcome [6] | outcome [7] | outcome [8]
active: growth inhibition [4] 98%

O=C(O)C[C@H](NC(=O)c1cc(-c2ccc3c(c2)OCO3)no1)C(=O)O (tested in a mixture with another compound)
active: growth inhibition [4] 98%
inactive: growth inhibition [1] -3% | inhibition [2] -4% | inhibition [3] -2% | outcome [5] | outcome [6] | outcome [7] | outcome [8]

CN1CCCC(CN2CCN(Cc3ccc(-c4ccc(-c5nc6ccc(F)cc6[nH]5)s4)cc3)CC2)C1 (stereo unspecified)
inactive: inhibition [3] -2% | outcome [5] | outcome [6] | outcome [7] | outcome [8]
active: growth inhibition [1] 100% | inhibition [2] 73% | growth inhibition [4] 101%

Cc1cc2c(cc1C(F)(F)F)N(C(=O)Nc1cnc(OCCN(C)C)c(C(F)(F)F)c1)CC2
active: growth inhibition [4] 88%
inactive: growth inhibition [1] 25% | inhibition [2] 28% | inhibition [3] -2% | outcome [5] | outcome [6] | outcome [7] | outcome [8]

COc1cc(N)c(Cl)cc1C(=O)NCC1CCN(c2nc(C)cc(C)n2)CC1
inactive: inhibition [2] -6% | inhibition [3] 4% | outcome [5] | outcome [6] | outcome [7] | outcome [8]
active: growth inhibition [1] 95% | growth inhibition [4] 96%

N=C(N)CCN(Cc1ccccc1)c1ccc(Cl)cc1
inactive: inhibition [2] 1% | inhibition [3] 4% | outcome [5] | outcome [6] | outcome [7] | outcome [8]
active: growth inhibition [1] 98% | growth inhibition [4] 98%

Cn1cc(C2CCN(CCCCNC(=O)c3ccc(-c4ccc(C(F)(F)F)cc4)c(CO)c3)CC2)c2ccccc21
inactive: growth inhibition [1] 16% | inhibition [3] -1% | outcome [5] | outcome [6] | outcome [7] | outcome [8]
active: inhibition [2] 67% | growth inhibition [4] 88%

Cc1cc2c3c(N)nc(N)nc3ccc2n1C(C)C
active: inhibition [2] 70% | growth inhibition [4] 93%
inactive: growth inhibition [1] 0% | inhibition [3] 2% | outcome [5] | outcome [6] | outcome [7] | outcome [8]

Cc1cccc2[nH]c(-c3ccc(-c4ccc(NC(=O)NCc5cccc(F)c5)cc4)s3)nc12
inactive: growth inhibition [1] 43% | inhibition [3] -6% | outcome [5] | outcome [6] | outcome [7] | outcome [8]
active: inhibition [2] 70% | growth inhibition [4] 101%

CCCCCn1c(Sc2ccc(C#N)c([N+](=O)[O-])c2)nnc1-c1ccccc1
active: growth inhibition [4] 93%
inactive: growth inhibition [1] 15% | inhibition [2] 22% | inhibition [3] -2% | outcome [5] | outcome [6] | outcome [7] | outcome [8]

From PubChem BioAssay
